From the supplement of paper PMC8728848
This is one part of a sample in which the strongest signals are shown more often than they occur.

Assays:
Test in all cases: glycan array binding signal (z-score within array); higher = stronger binding
Details in all cases: glycan notation: IUPAC condensed, linker removed
[1] = molecular target: Fuc(a1-2)Gal(b1-3)GlcNAc(b1-2)Man(a1-3)[Fuc(a1-2)Gal(b1-3)GlcNAc(b1-2)Man(a1-6)]Man(b1-4)GlcNAc(b1-4)GlcNAc
Method in brief: (§1)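 Glycan array data came from 3228 arrays in the Consortium for Functional Glycomics database, and only arrays with an available protein sequence were kept. Glycan names were put into IUPAC-condensed notation, and columns mapping to the same glycan were averaged. The binding signal is a within-array Z-score, averaged across arrays of one protein sequence run at different concentrations or buffers and across linkers. A negative Z-score can be read as non-binding.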

Fuc(a1-2)Gal(b1-4)Glc6S = molecular target: Fuc(a1-2)Gal(b1-4)Glc6S
Method in brief: as §1

[2] = molecular target: Fuc(a1-2)Gal(b1-4)GlcNAc(b1-3)Gal(b1-4)GlcNAc
Method in brief: as §1

[3] = molecular target: Fuc(a1-2)Gal(b1-4)GlcNAc(b1-3)GalNAc
Method in brief: as §1

[4] = molecular target: Fuc(a1-2)Gal(b1-4)GlcNAc(b1-3)[Fuc(a1-2)Gal(b1-4)GlcNAc(b1-6)]GalNAc
Method in brief: as §1

[5] = molecular target: Fuc(a1-2)Gal(b1-4)GlcNAc(b1-3)[Fuc(a1-3)[Gal(b1-4)]GlcNAc(b1-6)]Gal(b1-4)Glc
Method in brief: as §1

[6] = molecular target: Fuc(a1-2)Gal6S(b1-3)GlcNAc6S
Method in brief: as §1

Fuc(a1-2)Gal6S(b1-4)Glc = molecular target: Fuc(a1-2)Gal6S(b1-4)Glc
Method in brief: as §1

Fuc(a1-2)[Gal(a1-3)]Gal = molecular target: Fuc(a1-2)[Gal(a1-3)]Gal
Method in brief: as §1

[7] = molecular target: Fuc(a1-2)[GalNAc(a1-3)]Gal
Method in brief: as §1

[8] = molecular target: Fuc(a1-2)[GalNAc(a1-3)]Gal(b1-3)GalNAc(a1-3)[Fuc(a1-2)]Gal(b1-4)GlcNAc
Method in brief: as §1

[9] = molecular target: Fuc(a1-3)[Gal(b1-4)]GlcNAc(b1-3)Gal(b1-3)[Fuc(a1-4)]GlcNAc
Method in brief: as §1

[10] = molecular target: Fuc(a1-3)[Gal(b1-4)]GlcNAc(b1-3)Gal(b1-4)[Fuc(a1-3)]GlcNAc
Method in brief: as §1

[11] = molecular target: Fuc(a1-3)[Gal(b1-4)]GlcNAc(b1-6)GalNAc
Method in brief: as §1

[12] = molecular target: Fuc(a1-3)[GalNAc(b1-4)]GlcNAc
Method in brief: as §1

Gal(a1-2)Gal = molecular target: Gal(a1-2)Gal
Method in brief: as §1

Gal(a1-3)Gal(b1-3)GlcNAc = molecular target: Gal(a1-3)Gal(b1-3)GlcNAc
Method in brief: as §1

Gal(b1-3)Gal(b1-4)GlcNAc = molecular target: Gal(b1-3)Gal(b1-4)GlcNAc
Method in brief: as §1

[13] = molecular target: Gal(b1-3)GlcNAc(b1-3)Gal(b1-3)GlcNAc
Method in brief: as §1

[14] = molecular target: Gal(b1-3)GlcNAc(b1-3)Gal(b1-4)GlcNAc(b1-3)Gal(b1-4)GlcNAc(b1-2)[Gal(b1-3)GlcNAc(b1-3)Gal(b1-4)GlcNAc(b1-3)Gal(b1-4)GlcNAc(b1-6)]Man(a1-6)[Gal(b1-3)GlcNAc(b1-3)Gal(b1-4)GlcNAc(b1-3)Gal(b1-4)GlcNAc(b1-2)Man(a1-3)]Man(b1-4)GlcNAc(b1-4)[Fuc(a1-6)]GlcNAc
Method in brief: as §1

[15] = molecular target: Gal(b1-3)[Fuc(a1-4)]GlcNAc(b1-2)Man
Method in brief: as §1

[16] = molecular target: Gal(b1-3)[Fuc(a1-4)]GlcNAc(b1-2)Man(a1-3)[Gal(b1-3)[Fuc(a1-4)]GlcNAc(b1-2)Man(a1-6)]Man(b1-4)GlcNAc(b1-4)[Fuc(a1-6)]GlcNAc
Method in brief: as §1

[17] = molecular target: Gal(b1-3)[Fuc(a1-4)]GlcNAc(b1-6)GalNAc
Method in brief: as §1

[18] = molecular target: Gal(b1-3)[Neu5Ac(a2-6)]GlcNAc(b1-4)Gal(b1-4)Glc
Method in brief: as §1

[19] = molecular target: Gal(b1-3)[Neu5Ac(b2-6)]GalNAc
Method in brief: as §1

[20] = molecular target: Gal(b1-4)GlcNAc(b1-3)Gal(b1-4)Glc
Method in brief: as §1

[21] = molecular target: Gal(b1-4)GlcNAc(b1-3)Gal(b1-4)GlcNAc(b1-3)Gal(b1-4)GlcNAc(b1-3)Gal(b1-4)GlcNAc(b1-3)Gal(b1-4)GlcNAc(b1-2)Man(a1-3)[Gal(b1-4)GlcNAc(b1-3)Gal(b1-4)GlcNAc(b1-3)Gal(b1-4)GlcNAc(b1-3)Gal(b1-4)GlcNAc(b1-3)Gal(b1-4)GlcNAc(b1-2)Man(a1-6)]Man(b1-4)GlcNAc(b1-4)GlcNAc
Method in brief: as §1

[22] = molecular target: Gal3S(b1-4)[Fuc(a1-3)]Glc6S
Method in brief: as §1

Gal6S(b1-4)GlcNAc6S = molecular target: Gal6S(b1-4)GlcNAc6S
Method in brief: as §1

GalNAc3S(b1-4)GlcNAc = molecular target: GalNAc3S(b1-4)GlcNAc
Method in brief: as §1

GalNAc6S(b1-4)GlcNAc = molecular target: GalNAc6S(b1-4)GlcNAc
Method in brief: as §1

[23] = molecular target: Glc(a1-4)Glc(a1-4)Glc(a1-4)Glc
Method in brief: as §1

Glc(a1-6)Glc(a1-6)Glc = molecular target: Glc(a1-6)Glc(a1-6)Glc
Method in brief: as §1

[24] = molecular target: Glc(a1-6)Glc(a1-6)Glc(a1-6)Glc
Method in brief: as §1

GlcA(b1-6)Gal = molecular target: GlcA(b1-6)Gal
Method in brief: as §1

[25] = molecular target: GlcNAc(b1-3)Gal(b1-4)GlcNAc(b1-3)Gal(b1-4)GlcNAc(b1-3)Gal(b1-4)GlcNAc(b1-3)Gal(b1-4)GlcNAc(b1-2)Man(a1-3)[GlcNAc(b1-3)Gal(b1-4)GlcNAc(b1-3)Gal(b1-4)GlcNAc(b1-3)Gal(b1-4)GlcNAc(b1-3)Gal(b1-4)GlcNAc(b1-2)Man(a1-6)]Man(b1-4)GlcNAc(b1-4)[Fuc(a1-6)]GlcNAc
Method in brief: as §1

[26] = molecular target: GlcNAc(b1-3)Gal(b1-4)GlcNAc(b1-3)[GlcNAc(b1-3)Gal(b1-4)GlcNAc(b1-3)]GalNAc
Method in brief: as §1

GlcNAc(b1-3)Man = molecular target: GlcNAc(b1-3)Man
Method in brief: as §1

[27] = molecular target: Man(a1-2)Man(a1-2)Man(a1-6)[Man(a1-3)]Man
Method in brief: as §1

[28] = molecular target: Man(a1-2)Man(a1-6)[Man(a1-3)]Man(a1-6)[Man(a1-2)Man(a1-2)Man(a1-3)]Man
Method in brief: as §1

Man(a1-3)[Man(a1-6)]Man = molecular target: Man(a1-3)[Man(a1-6)]Man
Method in brief: as §1

[29] = molecular target: Man(a1-3)[Man(a1-6)]Man(a1-6)[Man(a1-2)Man(a1-3)]Man(b1-4)GlcNAc(b1-4)GlcNAc
Method in brief: as §1

[30] = molecular target: Neu5Ac(a2-3)Gal(b1-3)[Fuc(a1-4)]GlcNAc(b1-3)Gal(b1-4)[Fuc(a1-3)]GlcNAc
Method in brief: as §1

[31] = molecular target: Neu5Ac(a2-3)Gal(b1-4)GlcNAc
Method in brief: as §1

[32] = molecular target: Neu5Ac(a2-3)Gal(b1-4)GlcNAc(b1-3)Gal(b1-4)GlcNAc(b1-3)Gal(b1-4)GlcNAc
Method in brief: as §1

[33] = molecular target: Neu5Ac(a2-3)Gal6S(b1-4)[Fuc(a1-3)]GlcNAc
Method in brief: as §1

[34] = molecular target: Neu5Ac(a2-6)Gal(b1-3)GlcNAc(b1-3)[Gal(b1-4)GlcNAc(b1-6)]Gal(b1-4)Glc
Method in brief: as §1

[35] = molecular target: Neu5Ac(a2-6)Gal(b1-4)GlcNAc
Method in brief: as §1

[36] = molecular target: Neu5Ac(a2-6)Gal(b1-4)GlcNAc(b1-2)Man(a1-3)[Neu5Ac(a2-6)Gal(b1-4)GlcNAc(b1-2)Man(a1-6)]Man(b1-4)GlcNAc(b1-4)[Fuc(a1-6)]GlcNAc
Method in brief: as §1

[37] = molecular target: Neu5Ac(a2-6)Gal(b1-4)GlcNAc(b1-3)GalNAc
Method in brief: as §1

[38] = molecular target: Neu5Ac(a2-6)Gal(b1-4)GlcNAc(b1-6)[Gal(b1-3)GlcNAc(b1-3)]Gal(b1-4)Glc
Method in brief: as §1

[39] = molecular target: Neu5Ac(a2-8)Neu5Ac(a2-3)Gal(b1-4)Glc
Method in brief: as §1

[40] = molecular target: Neu5Gc(a2-3)Gal(b1-4)GlcNAc(b1-3)Gal(b1-4)GlcNAc(b1-2)Man(a1-3)[Neu5Gc(a2-3)Gal(b1-4)GlcNAc(b1-3)Gal(b1-4)GlcNAc(b1-2)Man(a1-6)]Man(b1-4)GlcNAc(b1-4)GlcNAc
Method in brief: as §1

[41] = molecular target: Neu5Gc(a2-8)Neu5Gc(a2-6)Gal(b1-4)GlcNAc
Method in brief: as §1

B1: Tamarinin (protein)
chain: CDDSARAGNIVVYWGQGGSDNSEGSLKEACKSGHYNMIVLQQLIVYDDGRDPDLNLGAHCSDCTKLEEQIKYCQNKDIKILLQIGQVVPTQEDVKDVTKNLSEYLLKNFFSGKSGPLGEVYLNGIDIASVPEGNNLKFDELVEALNDSSTERRIYLSASPLCVYPDYYLNKAIQTEKLDFLFVQFFYQNPCIYTEGNPENLFEAMKTWTKNVPESMIFMALPATPNLDGYIPPRVLNKEILPAVSEASNFAGVMIFDRYFDRFRKYSSKIK
glycan array binding signal (z-score) [1]: 0.79
glycan array binding signal (z-score) (Fuc(a1-2)Gal(b1-4)Glc6S): -0.241
glycan array binding signal (z-score) [2]: -0.361
glycan array binding signal (z-score) [3]: 0.146
glycan array binding signal (z-score) [4]: 4.01
glycan array binding signal (z-score) [5]: -0.458
glycan array binding signal (z-score) [6]: 4.89
glycan array binding signal (z-score) (Fuc(a1-2)Gal6S(b1-4)Glc): -0.164
glycan array binding signal (z-score) (Fuc(a1-2)[Gal(a1-3)]Gal): -0.275
glycan array binding signal (z-score) [7]: -0.388
glycan array binding signal (z-score) [8]: -0.292
glycan array binding signal (z-score) [9]: -0.377
glycan array binding signal (z-score) [10]: 0.223
glycan array binding signal (z-score) [11]: -0.129
glycan array binding signal (z-score) [12]: -0.154
glycan array binding signal (z-score) (Gal(a1-2)Gal): -0.001
glycan array binding signal (z-score) (Gal(a1-3)Gal(b1-3)GlcNAc): -0.375
glycan array binding signal (z-score) (Gal(b1-3)Gal(b1-4)GlcNAc): 11.2
glycan array binding signal (z-score) [13]: -0.135
glycan array binding signal (z-score) [14]: 4.61
glycan array binding signal (z-score) [15]: 1.45
glycan array binding signal (z-score) [16]: 3.52
glycan array binding signal (z-score) [17]: -0.371
glycan array binding signal (z-score) [18]: 2.92
glycan array binding signal (z-score) [19]: -0.455
glycan array binding signal (z-score) [20]: 0.79
glycan array binding signal (z-score) [21]: -0.24
glycan array binding signal (z-score) [22]: -0.238
glycan array binding signal (z-score) (Gal6S(b1-4)GlcNAc6S): -0.214
glycan array binding signal (z-score) (GalNAc3S(b1-4)GlcNAc): 2.59
glycan array binding signal (z-score) (GalNAc6S(b1-4)GlcNAc): 2.4
glycan array binding signal (z-score) [23]: -0.232
glycan array binding signal (z-score) (Glc(a1-6)Glc(a1-6)Glc): -0.034
glycan array binding signal (z-score) [24]: 0.415
glycan array binding signal (z-score) (GlcA(b1-6)Gal): 0.165
glycan array binding signal (z-score) [25]: -0.061
glycan array binding signal (z-score) [26]: -0.332
glycan array binding signal (z-score) (GlcNAc(b1-3)Man): 0.095
glycan array binding signal (z-score) [27]: 14.1
glycan array binding signal (z-score) [28]: -0.298
glycan array binding signal (z-score) (Man(a1-3)[Man(a1-6)]Man): 0.04
glycan array binding signal (z-score) [29]: -0.295
glycan array binding signal (z-score) [30]: 3.05
glycan array binding signal (z-score) [31]: -0.352
glycan array binding signal (z-score) [32]: -0.251
glycan array binding signal (z-score) [33]: -0.371
glycan array binding signal (z-score) [34]: -0.386
glycan array binding signal (z-score) [35]: -0.341
glycan array binding signal (z-score) [36]: -0.131
glycan array binding signal (z-score) [37]: 5.41
glycan array binding signal (z-score) [38]: -0.361
glycan array binding signal (z-score) [39]: -0.395
glycan array binding signal (z-score) [40]: -0.36
glycan array binding signal (z-score) [41]: -0.477
